“And” between values parts separate entries of the source, which are not always exact repeats. Equal values may be shown once. Hit rate of the full screen: of about 5,500 compounds, about 2,000 (36%) were called active. Another 18% or so got no clear call; they are omitted. No stated cut-off is given here; in the data, active means normalized growth mostly below about 0.91 (no sharp cut-off); inconclusive means no clear call, values can overlap the other calls; inactive means mostly above about 0.92. Some of the results follow.
Assay: chemical genetic growth profiling, strain panel (AID 1159580);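 further: tested at 20 µM; growth read once vehicle control cultures reached saturation at 30 °C; 1 = growth at the plate median or of vehicle wells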
Conditions: S. cerevisiae deletion strains, growth OD

For O=C(O)c1cc2ccccc2c(Cc2c(O)c(C(=O)O)cc3ccccc23)c1O, the normalized growth (locus YAL021C, strain ccr4, stronger effect = lower value) was 0.967 (inactive), the normalized growth (locus YAL026C, strain drs2, stronger effect = lower value) was 1.01 (inactive) and the normalized growth (locus YAL030W, strain snc1, stronger effect = lower value) was 0.994 (inactive). The normalized growth (locus YBL061C, strain skt5, stronger effect = lower value) was 0.99 (inactive), the normalized growth (locus YBR009C, strain hhf1, stronger effect = lower value) was 0.988 (inactive) and the normalized growth (locus YBR021W, strain FUR4, stronger effect = lower value) was 1.02 (inactive). For the same molecule, the normalized growth (locus YBR023C, strain chs3, stronger effect = lower value) was 0.996 (inactive), the normalized growth (locus YBR171W, strain sec66, stronger effect = lower value) was 1 (inactive) and the normalized growth (locus YBR229C, strain ROT2, stronger effect = lower value) was 1.01 (inactive). The normalized growth (locus YBR231C, strain swc5, stronger effect = lower value) was 0.977 (inactive), the normalized growth (locus YBR279W, strain paf1, stronger effect = lower value) was 0.99 (inactive) and the normalized growth (locus YCL011C, strain gbp2, stronger effect = lower value) was 1 (inactive). The normalized growth (locus YCL016C, strain dcc1, stronger effect = lower value) was 0.989 (inactive), the normalized growth (locus YCL029C, strain bik1, stronger effect = lower value) was 1.01 (inactive) and the normalized growth (locus YCL061C, strain MRC1, stronger effect = lower value) was 1 (inactive). For the same molecule, the normalized growth (locus YCL069W, strain vba3, stronger effect = lower value) was 1 (inactive), the normalized growth (locus YCR088W, strain abp1, stronger effect = lower value) was 1.01 (inactive) and the normalized growth (locus YDL005C, strain med2, stronger effect = lower value) was 1 (inactive). For the same molecule, the normalized growth (locus YDL035C, strain GPR1, stronger effect = lower value) was 1.01 (inactive), the normalized growth (locus YDL040C, strain nat1, stronger effect = lower value) was 0.995 (inactive) and the normalized growth (locus YDL074C, strain BRE1, stronger effect = lower value) was 0.94 (inactive). The normalized growth (locus YDL101C, strain DUN1, stronger effect = lower value) was 1 (inactive), the normalized growth (locus YDL134C, strain PPH21, stronger effect = lower value) was 0.997 (inactive) and the normalized growth (locus YDL185W, strain tfp1, stronger effect = lower value) was 1.01 (inactive). The normalized growth (locus YDL192W, strain arf1, stronger effect = lower value) was 1 (inactive), the normalized growth (locus YDR001C, strain nth1, stronger effect = lower value) was 1.01 (inactive) and the normalized growth (locus YDR069C, strain doa4, stronger effect = lower value) was 0.989 (inactive). For the same molecule, the normalized growth (locus YDR101C, strain arx1, stronger effect = lower value) was 1.01 (inactive), the normalized growth (locus YDR137W, strain rgp1, stronger effect = lower value) was 1.04 (inactive) and the normalized growth (locus YDR159W, strain sac3, stronger effect = lower value) was 0.97 (inactive). For the same molecule, the normalized growth (locus YDR162C, strain NBP2, stronger effect = lower value) was 0.985 (inactive), the normalized growth (locus YDR195W, strain ref2) was 0.977 (inactive) and the normalized growth (locus YDR297W, strain sur2, stronger effect = lower value) was 0.995 (inactive). For the same molecule, the normalized growth (locus YDR318W, strain mcm21, stronger effect = lower value) was 0.988 (inactive), the normalized growth (locus YDR334W, strain swr1, stronger effect = lower value) was 0.996 (inactive) and the normalized growth (locus YDR335W, strain msn5, stronger effect = lower value) was 1.01 (inactive). The normalized growth (locus YDR388W, stronger effect = lower value) was 0.996 (inactive), the normalized growth (locus YDR392W, strain spt3, stronger effect = lower value) was 0.911 (inactive) and the normalized growth (locus YDR502C, strain sam2, stronger effect = lower value) was 1 (inactive). The normalized growth (locus YEL003W, strain gim4, stronger effect = lower value) was 1.02 (inactive), the normalized growth (locus YEL037C, strain rad23, stronger effect = lower value) was 0.999 (inactive) and the normalized growth (locus YEL061C, strain CIN8 (second series), stronger effect = lower value) was 1 (inactive). The normalized growth (locus YEL061C, strain CIN8, stronger effect = lower value) was 1.03 (inactive), the normalized growth (locus YER015W, strain faa2, stronger effect = lower value) was 0.988 (inactive) and the normalized growth (locus YER016W, strain bim1, stronger effect = lower value) was 1 (inactive). The normalized growth (locus YER110C, stronger effect = lower value) was 0.989 (inactive), the normalized growth (locus YER111C, strain swi4, stronger effect = lower value) was 1.01 (inactive) and the normalized growth (locus YER155C, strain BEM2 (second series), stronger effect = lower value) was 0.962 (inactive). For the same molecule, the normalized growth (locus YER155C, strain BEM2, stronger effect = lower value) was 0.992 (inactive), the normalized growth (locus YER167W, strain BCK2, stronger effect = lower value) was 1 (inactive) and the normalized growth (locus YFR010W, strain ubp6, stronger effect = lower value) was 1.01 (inactive). The normalized growth (locus YGL078C, strain dbp3, stronger effect = lower value) was 1.01 (inactive), the normalized growth (locus YGL086W, strain mad1, stronger effect = lower value) was 1 (inactive) and the normalized growth (locus YGL167C, strain pmr1, stronger effect = lower value) was 0.994 (inactive). For the same molecule, the normalized growth (locus YGL173C, strain kem1, stronger effect = lower value) was 0.997 (inactive), the normalized growth (locus YGL227W, strain vid30, stronger effect = lower value) was 1 (inactive) and the normalized growth (locus YGL240W, strain doc1, stronger effect = lower value) was 0.96 (inactive). The normalized growth (locus YGL248W, strain PDE1, stronger effect = lower value) was 0.998 (inactive), the normalized growth (locus YGL253W, strain hxk2, stronger effect = lower value) was 1.01 (inactive) and the normalized growth (locus YGR078C, strain PAC10, stronger effect = lower value) was 0.996 (inactive). The normalized growth (locus YGR135W, strain pre9, stronger effect = lower value) was 0.99 (inactive), the normalized growth (locus YGR252W, strain gcn5, stronger effect = lower value) was 0.978 (inactive) and the normalized growth (locus YHR013C, strain ard1, stronger effect = lower value) was 0.966 (inactive). The normalized growth (locus YHR027C, strain rpn1, stronger effect = lower value) was 1 (inactive), the normalized growth (locus YHR030C, strain SLT2, stronger effect = lower value) was 1.01 (inactive) and 0.859 (inactive) and the normalized growth (locus YHR079C, strain IRE1 (second series), stronger effect = lower value) was 0.992 (inactive). The normalized growth (locus YHR079C, strain IRE1, stronger effect = lower value) was 0.844 (active), the normalized growth (locus YHR094C, strain hxt1, stronger effect = lower value) was 0.999 (inactive) and the normalized growth (locus YHR129C, strain ARP1, stronger effect = lower value) was 0.995 (inactive). For the same molecule, the normalized growth (locus YHR142W, strain chs7, stronger effect = lower value) was 1.02 (inactive), the normalized growth (locus YHR200W, strain rpn10, stronger effect = lower value) was 0.991 (inactive) and the normalized growth (locus YIL066C, strain RNR3, stronger effect = lower value) was 0.986 (inactive). The normalized growth (locus YIL073C, strain SPO22, stronger effect = lower value) was 1.02 (inactive), the normalized growth (locus YIL125W, strain kgd1, stronger effect = lower value) was 0.994 (inactive) and the normalized growth (locus YIR030C, strain dcg1, stronger effect = lower value) was 1 (inactive). The normalized growth (locus YJL092W, strain hpr5, stronger effect = lower value) was 1.01 (inactive), the normalized growth (locus YJL095W, strain BCK1 (second series), stronger effect = lower value) was 0.992 (inactive) and the normalized growth (locus YJL095W, strain BCK1, stronger effect = lower value) was 0.99 (inactive) and 0.866 (active). For the same molecule, the normalized growth (locus YJL115W, strain asf1, stronger effect = lower value) was 1 (inactive), the normalized growth (locus YJL129C, strain trk1, stronger effect = lower value) was 0.976 (inactive) and the normalized growth (locus YJL134W, strain LCB3, stronger effect = lower value) was 0.99 (inactive). The normalized growth (locus YJL154C, strain vps35, stronger effect = lower value) was 1 (inactive), the normalized growth (locus YJL164C, strain tpk1, stronger effect = lower value) was 0.99 (inactive) and the normalized growth (locus YJL166W, strain qcr8, stronger effect = lower value) was 0.992 (inactive). For the same molecule, the normalized growth (locus YJL168C, strain set2, stronger effect = lower value) was 0.977 (inactive), the normalized growth (locus YJL187C, strain SWE1 (second series), stronger effect = lower value) was 1 (inactive) and the normalized growth (locus YJL187C, strain SWE1, stronger effect = lower value) was 1.02 (inactive).

— PubChem BioAssay AID1159580 (chemical genetic matrix, 2015)
